# Data published in publication PMC7862700, “An all-to-all approach to the identification of sequence-specific readers for epigenetic DNA modifications on cytosine”.
# How the values were obtained:
# Assay in all cases: DAPPL (digital affinity profiling via proximity ligation, sequencing); 10 mM Tris-HCl pH 7.5, 50 mM NaCl, 1 mM DTT, 4% glycerol, room temperature, 30 min; GST-TFs on glutathione beads, 16-mer random dsDNA library, 0.1% formaldehyde crosslink after washing; high values mean tight binding
# Details in all cases: protein: recombinant; tags: N-terminal GST; dsDNA, one strand shown
# [1] = molecular target: ETV1 (Homo sapiens, UniProt P50549 1-477)
# Chain of ETV1 (P50549 whole entry, the tested form may be a part): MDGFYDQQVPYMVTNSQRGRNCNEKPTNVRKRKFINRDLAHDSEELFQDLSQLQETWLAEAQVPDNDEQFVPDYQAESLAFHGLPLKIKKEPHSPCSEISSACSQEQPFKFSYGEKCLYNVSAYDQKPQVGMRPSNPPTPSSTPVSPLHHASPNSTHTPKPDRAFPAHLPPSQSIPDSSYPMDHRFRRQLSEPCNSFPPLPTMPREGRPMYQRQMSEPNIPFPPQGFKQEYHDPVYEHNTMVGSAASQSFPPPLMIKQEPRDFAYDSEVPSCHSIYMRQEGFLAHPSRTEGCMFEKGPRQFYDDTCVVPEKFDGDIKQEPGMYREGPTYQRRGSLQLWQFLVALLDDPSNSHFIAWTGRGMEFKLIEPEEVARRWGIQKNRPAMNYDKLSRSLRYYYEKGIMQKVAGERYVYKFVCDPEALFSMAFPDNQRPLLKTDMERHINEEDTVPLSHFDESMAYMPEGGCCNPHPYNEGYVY
# Outline: (§1)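 Binding signal is given per hexamer as its read frequency for a factor divided by its frequency in the tag-only sample. GST-fused human transcription factors were expressed in yeast, captured on glutathione beads, barcoded with DNA and pooled with that sample, then incubated with 200 nmole of a 16-mer random double-stranded DNA library in Tris/NaCl/DTT/glycerol buffer for 30 min at room temperature. The pools were then washed, crosslinked, proximity-ligated, amplified by PCR and sequenced on an Illumina NextSeq500.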
# [2] = molecular target: T1, ERF (Homo sapiens, UniProt P50548 1-548)
# T1 sequence: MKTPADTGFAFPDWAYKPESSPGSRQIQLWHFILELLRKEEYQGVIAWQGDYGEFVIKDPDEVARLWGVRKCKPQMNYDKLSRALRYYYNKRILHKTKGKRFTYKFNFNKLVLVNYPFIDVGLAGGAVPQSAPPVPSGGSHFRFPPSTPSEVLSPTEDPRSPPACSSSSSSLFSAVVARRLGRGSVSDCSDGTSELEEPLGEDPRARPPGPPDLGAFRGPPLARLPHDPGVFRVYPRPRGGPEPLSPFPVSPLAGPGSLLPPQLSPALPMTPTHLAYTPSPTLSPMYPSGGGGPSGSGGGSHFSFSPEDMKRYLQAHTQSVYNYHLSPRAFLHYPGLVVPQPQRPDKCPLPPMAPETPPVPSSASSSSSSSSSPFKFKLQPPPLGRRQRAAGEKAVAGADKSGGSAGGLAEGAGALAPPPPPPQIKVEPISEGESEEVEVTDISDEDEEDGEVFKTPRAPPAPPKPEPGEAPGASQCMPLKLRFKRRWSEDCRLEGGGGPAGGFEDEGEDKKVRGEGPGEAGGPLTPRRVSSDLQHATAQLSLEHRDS
# Outline: as §1
# [3] = molecular target: T2, ETV3L (Homo sapiens, UniProt Q6ZN32 1-361)
# T2 sequence: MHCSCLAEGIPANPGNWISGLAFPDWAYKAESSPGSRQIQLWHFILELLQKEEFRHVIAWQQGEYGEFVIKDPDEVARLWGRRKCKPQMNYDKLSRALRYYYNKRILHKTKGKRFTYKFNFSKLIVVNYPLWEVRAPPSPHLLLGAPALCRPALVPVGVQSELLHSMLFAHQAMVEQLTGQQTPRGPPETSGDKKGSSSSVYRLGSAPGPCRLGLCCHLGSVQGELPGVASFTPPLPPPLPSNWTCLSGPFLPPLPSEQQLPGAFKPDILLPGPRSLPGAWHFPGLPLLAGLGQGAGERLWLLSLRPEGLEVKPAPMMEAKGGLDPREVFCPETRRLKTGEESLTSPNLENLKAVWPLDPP
# Outline: as §1
# [4] = molecular target: T3, ETS2 (Homo sapiens, UniProt P15036 1-469)
# T3 sequence: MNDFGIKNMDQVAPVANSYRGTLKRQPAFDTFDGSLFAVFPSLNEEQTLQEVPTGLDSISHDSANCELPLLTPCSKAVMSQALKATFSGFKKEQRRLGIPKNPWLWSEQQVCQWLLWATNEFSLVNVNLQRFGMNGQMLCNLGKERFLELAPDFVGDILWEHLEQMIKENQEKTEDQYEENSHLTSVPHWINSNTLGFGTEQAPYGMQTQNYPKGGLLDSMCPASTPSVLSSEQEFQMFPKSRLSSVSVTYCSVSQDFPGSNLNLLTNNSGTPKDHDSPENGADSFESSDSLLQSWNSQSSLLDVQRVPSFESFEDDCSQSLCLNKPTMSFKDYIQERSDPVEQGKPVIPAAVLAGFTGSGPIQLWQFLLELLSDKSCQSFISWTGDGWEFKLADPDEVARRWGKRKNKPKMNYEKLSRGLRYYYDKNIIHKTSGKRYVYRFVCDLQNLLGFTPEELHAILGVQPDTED
# Outline: as §1
# [5] = molecular target: T4, SPDEF (Homo sapiens, UniProt O95238 1-335)
# T4 sequence: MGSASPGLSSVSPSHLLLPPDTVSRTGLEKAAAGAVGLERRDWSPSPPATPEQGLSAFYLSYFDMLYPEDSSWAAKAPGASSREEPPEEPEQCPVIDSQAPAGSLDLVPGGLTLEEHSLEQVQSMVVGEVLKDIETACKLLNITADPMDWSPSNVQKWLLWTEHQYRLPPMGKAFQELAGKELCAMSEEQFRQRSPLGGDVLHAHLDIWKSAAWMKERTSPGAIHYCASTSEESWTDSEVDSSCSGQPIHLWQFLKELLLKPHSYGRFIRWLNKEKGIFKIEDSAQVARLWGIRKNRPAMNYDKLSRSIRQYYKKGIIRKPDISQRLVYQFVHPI
# Outline: as §1
# [6] = molecular target: T5, ETV7 (Homo sapiens, UniProt Q9Y603 1-341)
# T5 sequence: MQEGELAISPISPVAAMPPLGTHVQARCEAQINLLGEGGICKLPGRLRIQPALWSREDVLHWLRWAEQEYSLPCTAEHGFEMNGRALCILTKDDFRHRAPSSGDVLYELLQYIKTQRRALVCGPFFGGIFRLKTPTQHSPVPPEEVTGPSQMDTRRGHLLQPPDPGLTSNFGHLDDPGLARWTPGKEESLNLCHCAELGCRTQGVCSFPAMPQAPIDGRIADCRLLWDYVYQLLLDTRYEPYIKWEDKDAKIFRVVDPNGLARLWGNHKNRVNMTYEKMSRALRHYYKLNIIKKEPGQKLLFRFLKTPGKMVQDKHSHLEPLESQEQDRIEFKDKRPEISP
# Outline: as §1
# [7] = molecular target: T6, ELF5 (Homo sapiens, UniProt Q9UKW6-2 1-255)
# T6 sequence: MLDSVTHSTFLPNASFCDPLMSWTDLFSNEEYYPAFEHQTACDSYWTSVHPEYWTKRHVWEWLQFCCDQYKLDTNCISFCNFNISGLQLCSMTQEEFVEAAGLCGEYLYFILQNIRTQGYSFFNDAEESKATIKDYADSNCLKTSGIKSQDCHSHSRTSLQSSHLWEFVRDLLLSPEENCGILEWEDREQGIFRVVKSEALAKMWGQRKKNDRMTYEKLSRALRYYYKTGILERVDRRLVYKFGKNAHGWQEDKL
# Outline: as §1
# [8] = molecular target: T7, ETV3 (Homo sapiens, UniProt P41162-2 1-143)
# T7 sequence: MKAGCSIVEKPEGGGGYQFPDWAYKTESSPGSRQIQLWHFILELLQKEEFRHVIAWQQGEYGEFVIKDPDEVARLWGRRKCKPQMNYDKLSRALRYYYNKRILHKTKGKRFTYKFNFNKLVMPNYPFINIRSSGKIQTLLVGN
# Outline: as §1
# [9] = molecular target: ETV6 (Homo sapiens, UniProt P41212 1-452)
# Chain of ETV6 (P41212 whole entry): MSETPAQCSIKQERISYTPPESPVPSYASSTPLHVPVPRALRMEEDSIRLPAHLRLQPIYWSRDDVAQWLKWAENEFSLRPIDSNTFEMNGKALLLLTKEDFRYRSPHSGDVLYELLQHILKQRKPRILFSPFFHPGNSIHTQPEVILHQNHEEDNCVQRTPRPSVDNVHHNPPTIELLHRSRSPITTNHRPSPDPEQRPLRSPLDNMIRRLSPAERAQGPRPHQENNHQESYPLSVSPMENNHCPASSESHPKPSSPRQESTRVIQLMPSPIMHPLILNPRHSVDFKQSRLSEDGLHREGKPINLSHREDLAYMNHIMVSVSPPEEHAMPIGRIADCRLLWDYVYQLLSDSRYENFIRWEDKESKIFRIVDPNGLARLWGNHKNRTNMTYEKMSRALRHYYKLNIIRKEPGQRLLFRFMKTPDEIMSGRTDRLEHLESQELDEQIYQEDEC
# Outline: as §1
sequence,measurement,setting,value
TATTCC,binding signal,[1],"1.52 fold enrichment (6-mer frequency, TF over GST control)"
same,binding signal,[2],"1.49 fold enrichment (6-mer frequency, TF over GST control)"
same,binding signal,[3],"1.73 fold enrichment (6-mer frequency, TF over GST control)"
same,binding signal,[4],"1.58 fold enrichment (6-mer frequency, TF over GST control)"
same,binding signal,[5],"1.83 fold enrichment (6-mer frequency, TF over GST control)"
same,binding signal,[6],"1.66 fold enrichment (6-mer frequency, TF over GST control)"
same,binding signal,[7],"1.99 fold enrichment (6-mer frequency, TF over GST control)"
same,binding signal,[8],"1.64 fold enrichment (6-mer frequency, TF over GST control)"
same,binding signal,[9],"1.67 fold enrichment (6-mer frequency, TF over GST control)"
